Bioassay records as filed in PubChem BioAssay.
RGS4-Gao reg: human RGS4-Galphao interaction regulation | P09471 | Multiplexed bead flow cytometry, RGS4-Galphao binding; actives lie on both sides | binding response (% of control), % at 10 µM | hit rate 0.33% among 220,000 | AID 1415; in the data active = binding response below about 49% or above about 150%; inactive = in between;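 also: fluorescent Galphao activated with aluminum fluoride binding bead-coupled RGS4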
Target sequence (P09471 whole entry, looked up): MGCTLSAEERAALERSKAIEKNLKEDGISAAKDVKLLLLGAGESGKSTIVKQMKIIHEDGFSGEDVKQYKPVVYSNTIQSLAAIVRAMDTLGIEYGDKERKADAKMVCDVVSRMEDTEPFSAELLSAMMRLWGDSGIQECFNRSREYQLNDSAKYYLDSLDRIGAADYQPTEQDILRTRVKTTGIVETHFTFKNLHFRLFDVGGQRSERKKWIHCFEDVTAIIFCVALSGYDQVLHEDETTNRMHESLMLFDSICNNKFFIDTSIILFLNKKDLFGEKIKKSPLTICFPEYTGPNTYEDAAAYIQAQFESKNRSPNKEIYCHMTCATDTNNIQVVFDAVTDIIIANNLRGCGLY
GSH fluor: compound fluoresces at 488/530 nm on GSH beads; GSH beads flow cytometry, compound fluorescence 488/530 nm; active compounds read high; fluorescence (KMESF) at 10 µM; hit rate 0.25% among 190,000; in the data active = fluorescence above about 89;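 also: glutathione beads carrying GST-tagged Bcl family fusion proteins plus one bare bead set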
RGS16-Gao: modulates binding between human RGS16 and Galphao; AID 1441; hit rate 0.38% among 220,000; O15492+P09471; bead-based flow cytometry RGS16-Galphao binding, fluorescence; actives lie on both sides; binding response (% of control), % at 10 µM;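 also: Galphao activated by GDP with aluminum fluoride before binding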
Avidin fluor: avidin bead compound fluorescence profile. Avidin beads, compound fluorescence 488/530 nm, flow cytometry; active compounds read high. hit rate 0.38% among 220,000. fluorescence (KMESF) at 10 µM; in the data active = fluorescence above about 47
RGS7-Gao reg: modulates binding of RGS7 to human Galphao | AID 1439 | P09471 | binding response (% of control), % at 10 µM | hit rate 0.35% among 220,000 | Multiplexed bead flow cytometry; actives lie on both sides; in the data active = binding response below about 49% or above about 150%; inconclusive = no clear call, values can overlap the other calls; inactive = in between;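 also: fluorescent Galphao held in activated GDP-AlF4 state binding bead-coupled RGS7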
RGS8-Gao: regulators of human RGS8-Galphao interaction; P09471; multiplexed bead flow cytometry, RGS8-Galphao binding; actives lie on both sides; response (percent of control binding), % at 10 µM; hit rate 0.34% among 220,000; AID 1423; in the data active = response below about 60% or above about 140%; inactive = in between;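 also: Galphao activated as the GDP aluminium fluoride complex binding bead-coupled RGS8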
RGS4-Gao HTS: modulates binding between human RGS4 and Galphao. hit rate 99% among 1,600. multiplexed bead flow cytometry, RGS–Galpha-o binding. AID 1504. RGS4–Galpha-o binding response, % at 10 µM. shares compounds with RGS16-Gao;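 also: fluorescently labeled Galpha-o bound to GDP with aluminium fluoride binding biotinylated RGS beads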
Target sequence (P09471 whole entry, looked up): as above
Target sequence (P49798 whole entry, looked up): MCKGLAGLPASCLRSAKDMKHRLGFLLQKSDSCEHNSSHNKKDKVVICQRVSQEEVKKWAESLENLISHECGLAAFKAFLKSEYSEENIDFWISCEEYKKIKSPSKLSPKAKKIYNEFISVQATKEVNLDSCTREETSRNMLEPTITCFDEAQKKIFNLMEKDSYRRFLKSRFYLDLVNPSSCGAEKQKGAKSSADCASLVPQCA
Biotin-avidin: interferes with biotinylated probe binding to avidin beads; AID 1783; 1,700 tested, under 10 active; shares compounds with RGS16-Gao; inhibition, % at 10 µM; streptavidin beads, fluorescein-biotin binding, flow cytometry;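 active = inhibition above 50%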;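 also: median green fluorescence of gated singlet beads compared with DMSO control wells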
RGS8-Gao single: RGS8-Galphao interaction regulation, single point confirmation | hit rate 3% among 1,700 | shares compounds with RGS16-Gao | bead-based flow cytometry RGS8-Galphao binding, fluorescence; actives lie on both sides | binding response (% of control), % at 10 µM; in the data active = binding response below about 72% or above about 130%; inactive = in between;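 also: Galphao activated as GDP AlF4 complex before binding bead RGS8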
RGS7-Gao confirm: RGS7-Galphao interaction regulation, single point confirmation; shares compounds with RGS16-Gao; bead-based flow cytometry RGS7-Galphao binding; actives lie on both sides; response (percent of control binding), % at 10 µM; hit rate 7.8% among 1,700; AID 1837; in the data active = response below about 75% or above about 130%; inactive = in between;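 also: fluorescent Galphao activated with GDP and aluminum fluoride binding bead-coupled RGS7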
RGS16-Gao single: confirmation of regulators of human RGS16-Galphao interaction | shares compounds with RGS16-Gao | bead-based flow cytometry, RGS16-Galphao binding; actives lie on both sides | response (% of control binding), % at 10 µM | hit rate 4% among 1,700; in the data active = response below about 74% or above about 130%; inactive = in between;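 also: Galphao activated as the GDP aluminium fluoride complex binding bead-coupled RGS16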
RGS4-Gao single: RGS4-Galphao interaction regulation, single point confirmation; AID 1840; RGS4-Galphao binding, multiplexed bead flow cytometry; actives lie on both sides; binding response (% of control), % at 10 µM; hit rate 4% among 1,700; shares compounds with RGS16-Gao; in the data active = binding response below about 74% or above about 130%; inactive = in between
RGS19-Gao single: RGS19-Galphao interaction regulation, single point confirmation; shares compounds with RGS16-Gao; bead-based flow cytometry RGS19-Galphao binding; actives lie on both sides; response (percent of control binding), % at 10 µM; hit rate 5% among 1,700; AID 1841; in the data active = response below about 50% or above about 160%; inactive = in between
Of the large screens only hits and unclear results are named; the others gave an inactive call (follow-up assays come after a bar, where shown); [ ] = another dose, or the depositor's remark. Shown are actives, neighbours in structure and some others; about 1.2% of the full set was active somewhere. Unless noted, no rule for the calls is given here.

C#CCNC(=O)C1=C[C@@H](C2CC2)[C@H](CCCO)[C@@H](OCC)O1	RGS4-Gao reg 4.8, RGS16-Gao 0.9, RGS7-Gao reg -5.5, RGS8-Gao 8.9 | Biotin-avidin inactive | RGS8-Gao single inactive | RGS7-Gao confirm inactive | RGS16-Gao single inactive | RGS4-Gao single inactive | RGS19-Gao single inactive
CCOC(=O)c1ccc(NC(=O)C2(c3ccccc3)CCCC2)cc1	RGS8-Gao 144[activator] | RGS4-Gao HTS 131
CC(C)CNC(=O)c1cccc(NC(=O)COc2cccc([N+](=O)[O-])c2)c1	none
O/N=C/c1cccnc1Sc1ccccc1	RGS4-Gao reg 152[activator], RGS16-Gao 180[activator], RGS7-Gao reg 157[activator], RGS8-Gao 162[activator] | Biotin-avidin inactive | RGS8-Gao single inactive | RGS7-Gao confirm inactive | RGS16-Gao single inactive | RGS4-Gao single inactive | RGS19-Gao single inactive
O=C(C1CCCN1S(=O)(=O)c1cccc2nsnc12)N1CCCCCC1 (configuration not stated)	RGS7-Gao reg inconclusive (no result: GSH fluor)
Cc1ccc(CSc2nnc(-c3ccncc3)n2N)cc1	RGS7-Gao reg inconclusive (no result: GSH fluor)
Cc1onc(-c2ccccc2)c1CNC(=O)CN1C(=O)c2ccccc2C1=O	RGS7-Gao reg inconclusive (no result: GSH fluor)
COC(=O)CNC(=O)CN1c2cccc3cccc(c23)S1(=O)=O	none
O=C(c1ccc(Cn2c(=S)[nH]c3ccccc3c2=O)cc1)N1CCN(c2ccccn2)CC1	none
CNC(=O)c1ccsc1NC(=O)c1coc2ccccc2c1=O	RGS4-Gao reg 9.9, RGS16-Gao 1.6, RGS7-Gao reg -6.6, RGS8-Gao 12 | Biotin-avidin inactive | RGS8-Gao single inactive | RGS7-Gao confirm inactive | RGS16-Gao single inactive | RGS4-Gao single inactive | RGS19-Gao single inactive
CSc1ccc(-c2nc(CN3CCCCC3c3cccnc3)c(C)o2)cc1 (configuration not stated)	none
COc1ccc(-c2cc(C(F)(F)F)nc(SCC(=O)N(C)Cc3cn(C)nc3C)n2)cc1OC	RGS16-Gao 0.0 | RGS4-Gao HTS 78 | Biotin-avidin inactive | RGS8-Gao single inactive | RGS7-Gao confirm inactive | RGS16-Gao single inactive | RGS4-Gao single inactive | RGS19-Gao single inactive
CC(Oc1ccc(Cl)cc1Cl)c1nc(-c2ccc(NC(=O)c3cccnc3)cc2)no1 (configuration not stated)	none
CCOC(=O)COc1c(/C=N\OC)cc(Cl)cc1OC	none
Cc1c(N2CCCC2)cc2c(c1NC(=O)c1ccccc1Cl)C(C)(C)CC2(C)C	RGS4-Gao reg 156[activator], RGS7-Gao reg inconclusive (no result: GSH fluor) | Biotin-avidin inactive | RGS8-Gao single inactive | RGS7-Gao confirm inactive | RGS16-Gao single inactive | RGS4-Gao single inactive | RGS19-Gao single inactive
O=C(Nc1nnc(-c2ccco2)o1)c1ccc([N+](=O)[O-])s1	none
CC1CCC(NC(=O)CN(C)S(=O)(=O)c2cccc3cccnc23)CC1 (configuration not stated)	RGS4-Gao reg 26, RGS16-Gao 19, RGS7-Gao reg inconclusive, RGS8-Gao 33 (no result: GSH fluor) | Biotin-avidin inactive | RGS8-Gao single inactive | RGS7-Gao confirm inactive | RGS16-Gao single inactive | RGS4-Gao single inactive | RGS19-Gao single inactive
CCCOC(=O)C1C2C=CC(C2)C1C(=O)OCC(=O)c1ccccc1 (configuration not stated)	none
Cc1ccc(-n2c(Cn3c(C)nc4ccccc43)n[nH]c2=S)cc1	RGS16-Gao -1.4 | RGS4-Gao HTS 85.7 | Biotin-avidin inactive | RGS8-Gao single inactive | RGS7-Gao confirm inactive | RGS16-Gao single inactive | RGS4-Gao single inactive | RGS19-Gao single inactive
Cc1ccc2sc(NC(=O)CN3C(=O)c4ccccc4C3=O)nc2c1C	none
CCC(CC)=N/N=C/c1c(O)n(CC)c2cc(C3=NNC(=O)CC3)ccc12	RGS16-Gao 24 | RGS4-Gao HTS 80 | Biotin-avidin inactive | RGS8-Gao single inactive | RGS7-Gao confirm inactive | RGS16-Gao single inactive | RGS4-Gao single inactive | RGS19-Gao single inactive
Cc1ccc(SCc2nc3ncccn3c2Br)cc1	Avidin fluor 75 (no result: RGS4-Gao reg, GSH fluor, RGS16-Gao, RGS7-Gao reg, RGS8-Gao) | Biotin-avidin inactive | RGS8-Gao single inactive | RGS7-Gao confirm inactive | RGS16-Gao single inactive | RGS4-Gao single inactive | RGS19-Gao single inactive
Cc1ccc(S(=O)(=O)Nc2ccc(N3CCOCC3)cc2)cc1	RGS16-Gao -64 | RGS4-Gao HTS 86 | Biotin-avidin inactive | RGS8-Gao single inactive | RGS7-Gao confirm inactive | RGS16-Gao single inactive | RGS4-Gao single inactive | RGS19-Gao single inactive
O=[N+]([O-])c1cccc(/C=N/NS(=O)(=O)c2ccccc2)c1	none
Cc1ccc(C(=O)c2cc([N+](=O)[O-])ccc2N2CCOCC2)cc1	RGS16-Gao 21.2 | RGS4-Gao HTS 91.5 | Biotin-avidin inactive | RGS8-Gao single inactive | RGS7-Gao confirm inactive | RGS16-Gao single inactive | RGS4-Gao single inactive | RGS19-Gao single inactive
Cc1nc(Cl)c(C(=O)NCCC(C)C)c(C)c1[N+](=O)[O-]	RGS16-Gao 178[activator] | RGS4-Gao HTS 105 | Biotin-avidin inactive | RGS8-Gao single inactive | RGS7-Gao confirm inactive | RGS16-Gao single inactive | RGS4-Gao single inactive | RGS19-Gao single inactive
COCCCNC(CC(=O)Nc1ccc(OC)cc1OC)C(=O)O (configuration not stated)	none (no result: RGS4-Gao reg, RGS16-Gao, Avidin fluor, RGS7-Gao reg, RGS8-Gao) | Biotin-avidin inactive | RGS8-Gao single inactive | RGS7-Gao confirm inactive | RGS16-Gao single inactive | RGS4-Gao single inactive | RGS19-Gao single inactive
Cc1cc(-c2ccccc2)nc(Cl)c1C#N	none
CCOC(=O)c1cc(C#N)c(Nc2ccc(C)cc2)nc1C(F)(F)F	RGS7-Gao reg inconclusive (no result: GSH fluor)
